Data reported in PubChem BioAssay.
“And” between values parts separate entries of the source, which are not always exact repeats. Equal values may be shown once. The source made the active and inactive calls.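 How the source made its calls, unless noted: active means compounds whose cell count with miR-34 switched on is under 0.7 times the count with it off; inactive means the rest.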

What was measured:
[1] = system: Aerobactin synthetase IucA (Klebsiella pneumoniae); assay: IucA aerobactin synthetase inhibitors, biochemical, Tocris library, absorbance (AID 1345561; call rule not given here;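 further: 100% = enzyme without compound and 0% = no enzyme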); conditions: purified IucA enzyme assay, absorbance (OD) read-out; stronger effect = lower value;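 tested at 8 µM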
[2] = sensitizers of A549 cells to miR-34 induction, primary screen, imaging, A549 dox-inducible miR-34, nuclei and caspase counts (AID 1347080); conditions: A549 miR-34 inducible, Hoechst nuclei count, 48 h
[3] = viability rescue of complex I mutant cybrids, primary screen, cell-based, galactose medium, ATP luminescence (AID 1645843;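 active means z-score of at least 1.8 in each of two replicates, scored against plate mean and spread of sample wells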;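 further: positive z means more ATP and so rescue of galactose-driven cybrid death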); conditions: complex I mutant cybrid cells, 72 h, stronger effect = higher value
[4] = measured here: relative caspase fold change +Dox/-Dox
[5] = measured here: total cells with miR-34 induction, stronger effect = lower value
[6] = measured here: total cells without miR-34 induction
[7] = stronger effect = lower value, cell number ratio, induced over uninduced

Structure (SMILES): C=CCN1CC[C@]2(C)c3cc(O)ccc3CC1[C@@H]2C
- remaining activity [1]: 113% (inactive)
- fold change ([2]; stronger effect = lower value): 0.961 (inactive)
- fold change [2, 4]: 0.641
- cell count [2, 5]: 8610
- cell count [2, 6]: 8960
- z-score [3]: 0.05 (inactive)

Structure (SMILES): Cc1[nH]c2ccc(Cl)cc2c1C1=CCNCC1
- remaining activity [1]: 103% (inactive)
- fold change [2, 7]: 0.919 (inactive)
- fold change [2, 4]: 1.4
- cell count [2, 5]: 7850
- cell count [2, 6]: 8550
- z-score [3]: -0.42 (inactive)

Structure (SMILES): CC(C)(Cc1c[nH]c2ccc(Cl)cc12)NCCOc1ccccc1OCC1CC1
- remaining activity [1]: 119% (inactive)
- fold change [2, 7]: 0.921 (inactive)
- fold change [2, 4]: 1.09
- cell count [2, 5]: 226
- cell count [2, 6]: 246
- z-score [3]: -1.23 (inactive)

Structure (SMILES): CN1[C@@H]2CC[C@H]1CC(OC(=O)N1Cc3ccccc3NC1=O)C2 (stereo not given in full)
- remaining activity [1]: 119% (inactive)
- fold change [2, 7]: 0.979 (inactive)
- fold change [2, 4]: 1.11
- cell count [2, 5]: 8310
- cell count [2, 6]: 8490
- z-score [3]: 0.365 (inactive)

Structure (SMILES): CC[N+](CC)(CCCNC1=CC(=O)C(NCCC[N+](CC)(CC)Cc2ccccc2)=CC1=O)Cc1ccccc1
- remaining activity [1]: 81.3% (inactive)
- fold change [2, 7]: 0.951 (inactive)
- fold change [2, 4]: 0.768
- cell count [2, 5]: 8950
- cell count [2, 6]: 9410
- z-score [3]: -0.46 (inactive)

Structure (SMILES): CCCN(C/C=C/I)C1CCc2ccc(O)cc2C1 (stereo not given)
- remaining activity [1]: 102% (inactive)
- fold change [2, 7]: 0.904 (inactive)
- fold change [2, 4]: 0.638
- cell count [2, 5]: 8360
- cell count [2, 6]: 9250
- z-score [3]: -0.23 (inactive)

Structure (SMILES): Cc1o[nH]c(=O)c1C[C@H](N)C(=O)O
- remaining activity [1]: 106% (inactive)
- fold change [2, 7]: 1.04 (inactive)
- fold change [2, 4]: 0.71
- cell count [2, 5]: 9160
- cell count [2, 6]: 8800
- z-score [3]: 0.59 (inactive)

Structure (SMILES): NC=Nc1ccc2[nH]c3c(c2c1)C[C@@]1(O)C2Cc4ccc(O)c5c4[C@@]1(CCN2CC1CC1)[C@H]3O5
- remaining activity [1]: 121% (inactive)
- fold change ([2]; stronger effect = lower value): 0.975 (inactive)
- fold change [2, 4]: 1.22
- cell count [2, 5]: 9860
- cell count [2, 6]: 10100
- z-score [3]: -0.38 (inactive)

Structure (SMILES): c1cc(Cc2cnc[nH]2)ccn1
- remaining activity [1]: 105% (inactive)
- fold change [2, 7]: 0.985 (inactive)
- fold change [2, 4]: 1.35
- cell count [2, 5]: 9560
- cell count [2, 6]: 9710
- z-score [3]: -0.25 (inactive)

Structure (SMILES): COC(=O)CN1CN(c2ccccc2)C2(CCN(Cc3ccc4ccccc4c3)CC2)C1=O
- remaining activity [1]: 120% (inactive)
- fold change [2, 7]: 0.912 (inactive)
- fold change [2, 4]: 0.824
- cell count [2, 5]: 8960
- cell count [2, 6]: 9820
- z-score [3]: 0.375 (inactive)

Structure (SMILES): CCOC(=O)c1ncc2[nH]c3ccc(OCc4ccccc4)cc3c2c1COC
- remaining activity [1]: 105% (inactive)
- fold change [2, 7]: 0.974 (inactive)
- fold change [2, 4]: 1.71
- cell count [2, 5]: 2080
- cell count [2, 6]: 2130
- z-score [3]: -0.79 (inactive)

Structure (SMILES): C=CCN1C[C@H](C)N([C@H](c2ccc(C(=O)N(CC)CC)cc2)c2cccc(O)c2)C[C@H]1C
- remaining activity [1]: 99.4% (inactive)
- fold change [2, 7]: 0.929 (inactive)
- fold change [2, 4]: 0.728
- cell count [2, 5]: 8160
- cell count [2, 6]: 8780
- z-score [3]: -0.17 (inactive)

Structure (SMILES): C[C@H](N)Cn1ccc2cc(F)c(Cl)cc21
- remaining activity [1]: 103% (inactive)
- fold change [2, 7]: 0.874 (inactive)
- fold change [2, 4]: 1.05
- cell count [2, 5]: 7990
- cell count [2, 6]: 9140
- z-score [3]: -0.575 (inactive)

Structure (SMILES): NC1(c2ccccc2Cl)CCCCC1=O (stereo not given)
- remaining activity [1]: 88.2% (inactive)
- fold change ([2]; stronger effect = lower value): 0.898 (inactive)
- fold change [2, 4]: 1.86
- cell count [2, 5]: 9020
- cell count [2, 6]: 10000
- z-score [3]: 1.53 (inactive)

Structure (SMILES): O=C1CSC(c2ccccc2Cl)c2cc(Cl)ccc2N1 (stereo not given)
- remaining activity [1]: 115% (inactive)
- fold change ([2]; stronger effect = lower value): 0.848 (inactive) and 0.875 (inactive)
- fold change [2, 4]: 1.12 and 0.874
- cell count [2, 5]: 2450 and 7360
- cell count [2, 6]: 2880 and 8400
- z-score [3]: -0.095 (inactive)

Structure (SMILES): O=C(O)/C=C/CO
- remaining activity [1]: 109% (inactive)
- fold change [2, 7]: 0.992 (inactive)
- fold change [2, 4]: 0.9
- cell count [2, 5]: 9440
- cell count [2, 6]: 9510
- z-score [3]: -0.335 (inactive)

Structure (SMILES): Cc1cc(C)cc(C(=O)OC2CC3CCC(C2)N3C)c1 (stereo not given)
- remaining activity [1]: 86.6% (inactive)
- fold change [2, 7]: 0.914 (inactive)
- fold change [2, 4]: 1.01
- cell count [2, 5]: 8100
- cell count [2, 6]: 8850
- z-score [3]: -0.125 (inactive)

Structure (SMILES): c1ccc(CCCCN2CCC(c3ccccc3)CC2)cc1
- remaining activity [1]: 90.6% (inactive)
- fold change [2, 7]: 0.976 (inactive)
- fold change [2, 4]: 1.02
- cell count [2, 5]: 8670
- cell count [2, 6]: 8890
- z-score [3]: 0.375 (inactive)

Structure (SMILES): O[C@H]1[C@H](O)[C@@H](O)CN2CC[C@H](O)[C@H]12
- remaining activity [1]: 107% (inactive)
- fold change ([2]; stronger effect = lower value): 0.875 (inactive) and 0.917 (inactive)
- fold change [2, 4]: 1.02 and 1.4
- cell count [2, 5]: 4910 and 9170
- cell count [2, 6]: 5610 and 10000
- z-score [3]: 0.34 (inactive)

Structure (SMILES): Oc1ccc2c3c1O[C@H]1c4oc5ccccc5c4C[C@@]4(O)C(C2)N(CC2CC2)CC[C@]314
- remaining activity [1]: 104% (inactive)
- fold change ([2]; stronger effect = lower value): 0.944 (inactive)
- fold change [2, 4]: 0.874
- cell count [2, 5]: 9060
- cell count [2, 6]: 9600
- z-score [3]: -0.325 (inactive)
